Measured values reported in PubChem BioAssay AID504465 (National Center for Advancing Translational Sciences (NCATS), 2011).
The whole screen tested about 2,100 compounds, of which about 210 (10%) were called active. Another 53% or so got no clear call; they are omitted. The call rests on the fitted dose curve; in most records, active means well fitted inhibition curve with a large enough effect; inconclusive means small, poorly fitted or top-dose-only effect, or effect the other way; inactive means no such curve, though single readings can be large or run the other way. Some of the results follow.

Assay: IN Cell qHTS Assay for Inhibitors of the mTORC1 Signaling Pathway in MEF (Tsc2-/-, p53-/-) Cells: Sytravon; further: nearly all actives have a fitted effect of over 60% in size
Conditions: phospho-rpS6 immunofluorescence, 24 h; series mostly up to 38.3 µM; activity, negative = inhibition: at the top concentration
Procedure, shortened: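 Immunofluorescence of rpS6 phosphorylation (Ser235/236) in mouse embryonic fibroblasts lacking Tsc2 and p53, after 24 h compound exposure; Hoechst-normalized signal imaged, each well scored as % active cells relative to rapamycin (7.5 nM) and DMSO controls.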
Potency means the concentration at half of the fitted maximal effect.

| Structure (SMILES) | activity, negative = inhibition | Potency |
| --- | --- | --- |
| COc1ccc(/C=C/C(=O)Nc2ccc3nc4c(c(Nc5ccccc5OC)c3c2)CCCC4)cc1 | – | 2.07 µM (active) |
| COc1ccc(NC(=O)c2c(C)oc3ccc(O)c(CN4CCCCCC4)c23)cc1 | -14.3% (inactive) | – |
| O=C(Nc1ccc(F)c(Cl)c1)c1cc(S(=O)(=O)N2CCCc3ccccc32)ccc1F | 6.25% (inactive) | – |
| CCc1ccc(Oc2nc3c(C)cccn3c(=O)c2/C=C(\C#N)c2nc3ccccc3[nH]2)cc1 | -94.3% (inactive) | – |
| COc1ccc(Nc2cc(C(=O)NCCCN3CCN(c4ccc(OC)cc4)CC3)c3ccccc3n2)cc1 | 0% (inactive) | – |
| Cc1cccc(Nc2ncc(NC(=O)c3cccc(F)c3)c(Nc3cccc(C)c3)n2)c1 | -24.6% (inactive) | – |
| COc1cccc(C(=O)Nc2ccccc2-c2nnc(-c3cccc(OC)c3)o2)c1 | -24.5% (inactive) | – |
| COC(=O)COc1ccc(-c2nnc(Nc3ccc(O)cc3)c3ccccc23)cc1 | -15.2% (inactive) | – |
| COC(=O)c1c(C)oc2ccc(N(C(=O)c3ccncc3)S(=O)(=O)c3cc(C)ccc3C)cc12 | -26.3% (inactive) | – |
| COc1ccc(C(=O)Nc2cc(-c3nc4ccccc4s3)ccc2OC)cc1 | -10.3% (inactive) | – |
| O=C(Nc1cc(Cl)cc(Cl)c1)c1ccc(F)c(S(=O)(=O)N2CCCCCC2)c1 | 6.25% (inactive) | – |
| CCOc1ccc(C2=C(C(C)=O)Sc3nnc(C)n3N2C(C)=O)cc1 | -20.9% (inactive) | – |
| Cc1ccc(-n2c(=O)c3ccc(C(=O)NCc4ccco4)cc3n(Cc3ccc(Cl)cc3)c2=O)cc1 | – | 16.5 µM (active) |
| COc1ccc(NC(=O)c2ccco2)cc1NC(=O)COc1ccc(Cl)c(C)c1 | -24% (inactive) | – |
| CCCc1cc(N2CCN(c3ccccc3)CC2)n2cnnc2n1 | -1.92% (inactive) | – |
| CCOC(=O)c1ccc(N2C(=O)c3n[nH]c(-c4cccs4)c3C2c2ccc(CC)cc2)cc1 (centres undefined) | -94.6% (inactive) | – |
| Cc1ccc2nc(N3CCC(C(=O)N4CCN(c5cccc(Cl)c5)CC4)CC3)[nH]c2c1 | 10.7% (inactive) | – |
| CC(C)c1nn2c(=O)cc(COC(=O)c3ccc(NC(=O)c4cccs4)cc3)nc2s1 | 0% (inactive) | – |
| O=C(Nc1ccc2oc(-c3ccc4ccccc4c3)nc2c1)c1cc(Br)ccc1Cl | – | 16.5 µM (active) |
| O=C(Nc1ccc(C(F)(F)F)cc1)c1cc(S(=O)(=O)NC2CCCCC2)ccc1F | 6.25% (inactive) | – |

| Structure (SMILES) | activity, negative = inhibition | Potency |
| --- | --- | --- |
| Cc1cccc(N2CCN(C(=O)Cn3c(=O)c4cccn4c4ccc(F)cc43)CC2C)c1 (centres undefined) | -19.3% (inactive) | – |
| COc1ccccc1N1CCN(C(=O)c2cnc(N3CCCCC3)c3ccccc23)CC1 | – | 5.85 µM (active) |
| Cc1ccc(-n2ncc(C(=O)NCc3cccs3)c2C2CCN(C(=O)OC(C)(C)C)CC2)cc1C | -5.66% (inactive) | – |
| COc1cccc(-c2cc(C(=O)Nc3ccn(Cc4ccc(C)cc4)n3)no2)c1 | 24.6% (inactive) | – |
| COc1ccccc1C(=O)OCc1cc(=O)n2nc(C3CC3)sc2n1 | 0.274% (inactive) | – |
| CCOc1ccc(NC(=O)c2nc(S(=O)(=O)Cc3ccccc3F)ncc2Cl)cc1 | – | 3.69 µM (active) |
| Cc1cccc(C)c1NC(=O)Cn1c(=O)n(CCC(=O)NCc2ccccc2Cl)c(=O)c2sccc21 | -89.9% (inactive) | – |
| Cc1ccc(CNC(=O)CCCCCn2c(=O)c3sccc3n(CC(=O)Nc3ccc(C)c(F)c3)c2=O)cc1 | -29.7% (inactive) | – |
| COCCn1c(=N)c(C(=O)NCc2ccco2)cc2c(=O)n3cc(C)ccc3nc21 | – | 13.1 µM (active) |
| CN1CCc2c(sc(NC(=O)CSc3ccccc3)c2-c2nc3ccccc3s2)C1 | 0.735% (inactive) | – |
| COc1ccc(CNC(=O)c2c(Nc3ccccc3C)sc(C(=O)c3ccccc3)c2N)cc1 | -15.4% (inactive) | – |
| Cc1ccc(OCC(=O)Nc2nnc(SCc3cc(=O)n4cc(C)ccc4n3)s2)cc1 | 2.68% (inactive) | – |
| COc1ccccc1CN1COc2ccc3c(oc(=O)c4ccccc43)c2C1 | -13.4% (inactive) | – |
| COc1ccc(C(=O)NC(c2ccccc2Cl)c2cc(Cl)c3cccnc3c2O)cc1 (centres undefined) | 0% (inactive) | – |
| CC(=O)N1c2ccc(S(=O)(=O)NCC3CCC(C(=O)Nc4cccc(F)c4)CC3)cc2CC1C (centres undefined) | -6.44% (inactive) | – |
| Cc1nn(C)c2c1c(-c1ccccc1)cc(=O)n2Cc1ccccc1C#N | 0.892% (inactive) | – |
| CC(C)OCCCNC(=O)CCCN1C(=O)CCn2nc(-c3cccn3C)cc21 | -0.543% (inactive) | – |
| COc1ccccc1CN1CCC(CNC(=O)c2cnn(-c3ccccc3Cl)c2C2CCN(C(=O)OC(C)(C)C)CC2)CC1 | -15.8% (inactive) | – |
| CCc1ccc(CNC(=O)COc2cc(=O)n(CC)c3ccccc23)cc1 | 8.06% (inactive) | – |
| CCCS(=O)(=O)c1ncc(Cl)c(C(=O)N2CCN(c3ccc(OC)cc3)CC2)n1 | 0% (inactive) | – |

| Structure (SMILES) | activity, negative = inhibition | Potency |
| --- | --- | --- |
| Cc1c(C(=O)N2CCC(C)CC2)c(S(=O)(=O)N(Cc2ccccc2)C(C)(C)C)c(C)n1C | 0% (inactive) | – |
| CCOc1ccc(CNC(=O)C2CCN(S(=O)(=O)c3ccc4c(ccn4C)c3)CC2)cc1 | 0.0324% (inactive) | – |
| Fc1ccc(-c2csc(=Nc3cccc(C(F)(F)F)c3)n2Cc2ccc3c(c2)OCO3)cc1 | 6.58% (inactive) | – |
| CCCCOc1ccc(CN2C(=O)C(=O)c3cc(Br)cc(C)c32)cc1OC | – | 5.85 µM (active) |
| Cc1cc(-c2ccc(S(=O)(=O)Nc3cc(Cl)ccc3C)s2)on1 | -20% (inactive) | – |
| O=C(NCCc1ccccc1Cl)c1sc2ncccc2c1-n1cccc1 | 1.3% (inactive) | – |
| CS(=O)(=O)N(CC(=O)NCCc1ccccc1)c1cc(C(F)(F)F)ccc1Cl | – | 8.26 µM (active) |
| COc1ccc(NC(=O)CSc2nc3ccccc3n2Cc2cccc(OC)c2)cc1 | – | 11.7 µM (active) |
| COc1ccccc1Nc1c2c(nc3ccc(NC(=O)c4cccc(OC)c4OC)cc13)CCCC2 | – | 5.85 µM (active) |
| O=C(Cn1c(=O)oc2cc(S(=O)(=O)NCc3ccccc3)ccc21)NCc1ccc(Cl)cc1 | 0% (inactive) | – |
| CCc1ccc(NC(=O)c2ccc(F)c(S(=O)(=O)NC3CCCCCC3)c2)cc1 | 6.25% (inactive) | – |
| Cc1ccc(C(=O)n2nc(C)c(S(=O)(=O)N3CCCCCC3)c2C)cc1 | 0.537% (inactive) | – |
| Cc1oc2ncnc(N3CCCCC3)c2c1C(=O)N1CCN(c2cccc(Cl)c2)CC1 | -0.832% (inactive) | – |
| CCS(=O)(=O)c1ncc(Cl)c(C(=O)N(Cc2ccccc2)Cc2ccco2)n1 | – | 3.69 µM (active) |
| COc1ccccc1NCc1cccn1-c1nnc(N2CCOCC2)s1 | -15% (inactive) | – |
| CC1=Nc2cc(C(=O)NC3CCCC3)ccc2Sc2ccc(C)cc21 | -15% (inactive) | – |
| COC(=O)c1sc2cccc(F)c2c1S(=O)(=O)N1CCN(c2cccc(OC)c2)CC1 | 0.892% (inactive) | – |
| Cc1cccc(NS(=O)(=O)c2ccc3[nH]c4c(c3c2)CCCCCC4)c1 | -4.07% (inactive) | – |
| Cc1ccc(NC(=O)CSc2nc(-c3cccs3)cc(C(F)(F)F)n2)cc1C | -19.5% (inactive) | – |
